According to PubChem BioAssay (NCI):
About 83,000 compounds went through this panel and 20% of them were active in at least one assay; those are over-represented in the sample as a whole.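 Each cell line was grown in a 96-well plate and treated with one concentration of compound for 48 hours. Values below 10 were considered active.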 A number with no mark means an inactive call. Activity calls are given as the source filed them.

Tests used:
Experiment in all cases: NCI-60 one-dose screen, 48 h (100 = growth as untreated, 0 = no growth, -100 = all killed)
Conditions in all cases: 10 µM unless noted
T-47D breast = tested on: T-47D breast
BT-549 breast = tested on: BT-549 breast
MDA-MB-435 melanoma = tested on: MDA-MB-435 melanoma
SW-620 colon = tested on: SW-620 colon
MCF7 breast = tested on: MCF7 breast
HCT-116 colon = tested on: HCT-116 colon
HCC-2998 colon = tested on: HCC-2998 colon
KM12 colon = tested on: KM12 colon

Structure (SMILES)	growth (T-47D breast)	growth (BT-549 breast)	growth (MDA-MB-435 melanoma)	growth (SW-620 colon)	growth (MCF7 breast)	growth (HCT-116 colon)	growth (HCC-2998 colon)	growth (KM12 colon)
CN(C)CCCn1c(=O)c2ccccc2c2ccccc21	87.9%	103%	89%	42.8%	58.4%	26.5%	68.2%	75.8%
c1c[nH]c(CNC2CCCCC2)c1	105%	105%	115%	102%	103%	103%	109%	98.2%
COc1cc2nc(Cl)nc(Nc3ccc(S(=O)(=O)Nc4nccs4)cc3)c2cc1OC	94.3%	95.1%	106%	105%	103%	95%	72.9%	112%
COc1cccc(-c2nc3sccn3c2/C=C/C(=O)c2ccc(C(F)(F)F)cc2)c1	64.1%	87.3%	73.3%	66.3%	65%	48.4%	102%	73.1%
CCCc1cc2c(=O)c(C(=O)OC)c[nH]c2cc1N(CC)CC	94.4%	93.5%	109%	114%	80.2%	96.3%	104%	105%
S=C(c1ccc2c(c1)OCO2)N1CCN(c2ccccc2Cl)CC1	94%	81.6%	99.9%	102%	103%	92.3%	113%	103%
O=[N+]([O-])c1ccc(-c2cc(-c3ccc(Nc4nc(Nc5ccc(Cl)cc5)nc(Nc5ccc(Cl)cc5)n4)cc3)no2)cc1	97.2%	103%	103%	96.6%	83.1%	83.7%	78.2%	105%
O=C1/C(=C2/C=Nc3ccccc32)N(O)c2ccccc21	19.5%	78.1%	-95.3% (active)	75.4%	40.3%	49.8%	113%	73.1%
COc1cccc(-c2nc3sccn3c2-c2ccnc(NCCNS(=O)(=O)c3ccc(C(F)(F)F)cc3)c2)c1	5.15% (active)	10.4%	33.6%	64.9%	19.5%	27.9%	70%	26.4%
COC(=O)[C@]12CC[C@@H](C)[C@H](C)[C@@H]1C1=CC[C@@H]3[C@@]4(C)C(C=O)=C[C@@](C)(COC(=O)c5ccco5)C4=CC[C@@]3(C)[C@]1(C)CC2	-8.1% (active)	5.64% (active)	-22.3% (active)	-7.67% (active)	11.4%	-71.3% (active)	-7.04% (active)	8.54% (active)
Cc1cccc(NC(=O)CSc2nc3ccccc3[nH]2)c1	88.9%	104%	103%	101%	92%	107%	102%	100%
CCCCn1c(=O)c2c(nc(NCCc3ccc(O)c(O)c3)n2CCC)n(CCCC)c1=O	49.3%	102%	82.6%	89.1%	65%	63.3%	78.8%	61.3%
COc1cc(C2CC(=O)Nc3c2c(C)nn3-c2nc3ccccc3[nH]2)c(OC)c2c1OCO2 (stereo not drawn)	67.2%	76%	-20.2% (active)	47.1%	45.3%	61.6%	97.5%	52.1%
COC(=O)[C@H](CSC)N(C)C(=O)[C@@H]1CSSC[C@@H](NC(=O)c2nc3ccccc3cc2O)C(=O)NCC(=O)N1C	33.8%	111%	70%	74.2%	79.4%	71.7%	98.8%	50.6%
COC(=O)CCC1=C(C)C2=NC1=CC1=NC(=CC3=NC(=Cc4[nH]c(/c(=C(/C)O)c4C)=C2)C(C(C)=O)=C3C)C(C)=C1CCC(=O)OC	82.9%	100%	108%	103%	98.2%	102%	104%	104%
Nc1nc(N)c2c(n1)NC(c1ccccc1)C1CCc3ccccc3C1=N2 (stereo not drawn)	30.7%	39%	28.4%	58.9%	18.7%	26.1%	65.4%	39.1%

Structure (SMILES)	growth (T-47D breast)	growth (BT-549 breast)	growth (MDA-MB-435 melanoma)	growth (SW-620 colon)	growth (MCF7 breast)	growth (HCT-116 colon)	growth (HCC-2998 colon)	growth (KM12 colon)
CN(C)c1ccc(-c2ccc3[nH]c(=O)nc(-c4ccccc4)c3c2)cn1	61%	41.9%	-11.9% (active)	24.5%	25.9%	16.4%	66.3%	19.8%
O=C(c1ccccc1)c1c(/C=C/c2ccc(Cl)cc2)nc2ccccc2c1/C=C/c1cccs1	94.6%	99.3%	99.1%	110%	92.3%	95.8%	103%	99.3%
COc1c(CCC[P+](c2ccccc2)(c2ccccc2)c2ccccc2)cc2c(c1OC)OCO2	2.54% (active)	11.5%	2.57% (active)	13.1%	2.19% (active)	5.97% (active)	24.1%	4.98% (active)
C[n+]1cccc(CC(=O)NO)c1	79%	103%	107%	105%	96.4%	104%	110%	107%
NC(=O)c1ccc[n+](Cc2ccc(Cl)cc2Cl)c1	85.3%	76%	107%	103%	95.7%	80%	93.3%	101%
Clc1cccc(Cl)c1C(Nc1nc2ccccc2s1)Nc1nc2ccccc2s1	95.7%	92.1%	107%	106%	91.3%	99.1%	117%	98.7%
c1cc2ccc3cc2cc1CNCCOCCNCc1ccc2ccc(cc2c1)CNCCOCCNC3	-23.8% (active)	99.6%	-90.2% (active)	2.45% (active)	-17.1% (active)	-4.41% (active)	-57.4% (active)	-39% (active)
COC(=O)[C@]12CC[C@@H](C)[C@H](C)[C@@H]1C1=CC[C@@H]3[C@@]4(C)C(C=O)=C[C@@](C)(COS(C)(=O)=O)C4[C@H](O)C[C@@]3(C)[C@]1(C)CC2 (stereo partly drawn)	-29.4% (active)	-49.6% (active)	-21.5% (active)	-51.4% (active)	-16% (active)	-85.3% (active)	-85% (active)	-75.4% (active)
O=C(/C=C/c1ccc(Cl)nc1)c1ccc(Cl)cc1Cl	91.6%	110%	89.9%	-33.2% (active)	17.1%	36.7%	114%	76.5%
C=C(C)[C@@H]1CC[C@]2(C(=O)NC3CCCCC3)CC[C@]3(C)[C@H](CC[C@@H]4[C@@]5(C)CCCNC(C)(C)[C@@H]5CC[C@]43C)[C@@H]12	-32.8% (active)	85.4%	6.98% (active)	-76.1% (active)	16.5%	-13.8% (active)	-16% (active)	16.7%
CCOC(=O)c1c2c(n3ccc(NC(=O)OC(C)(C)C)cc13)C(=O)c1ncccc1C2=O	5.16% (active)	-36.7% (active)	-62.2% (active)	-74.9% (active)	-72.2% (active)	-65.8% (active)	-59.4% (active)	-46.4% (active)
C[C@H](NC(=O)[C@@H]1CSSC[C@@H](NC(=O)c2nc3ccccc3cc2O)C(=O)NCC(=O)N1C)c1ccccc1	-35.6% (active)	44.3%	23.9%	-35.4% (active)	-2.09% (active)	12.8%	55.1%	19.8%
Clc1ccc(-c2c3ccc(=[N+]4CCCCC4)cc-3oc3cc(N4CCCCC4)ccc23)cc1	-75.3% (active)	-93.5% (active)	-59.9% (active)	-83.8% (active)	-73.9% (active)	-97.3% (active)	-95.6% (active)	-86.9% (active)
COc1ccc2cc(-c3cc(OC)c(OC)c(OC)c3)c(=O)oc2c1	56.5%	50.1%	7.5% (active)	44.3%	37.5%	46.9%	86.6%	65.8%
COc1cc(C2CC(=O)Nc3c2c(C)nn3-c2nc3ccccc3[nH]2)c(OC)c(OC)c1OC (stereo not drawn)	40.8%	52.7%	-36.4% (active)	26.7%	25.4%	23.5%	95.2%	35.1%
